In the library only some 1.1% were active in any assay of this set; here they are far more common.
MOR-DOR inv ag = inverse agonists of MOR-DOR heterodimerization, primary screen, cell-based, luminescence; actives 0.21% (n = 340,000); Mu-type opioid receptor (Homo sapiens) + Delta-type opioid receptor (Homo sapiens), …; cell-based MOR-DOR heterodimer luminescence, inverse agonism; inhibition, % at 9.3 µM; in the data active means inhibition above about 22%, passing the limit was not always enough
HTR5A inv ag = HTR5A inverse agonists in luminescence cell assay, primary screen, counter-screen for OPRM1-OPRD1 heterodimer inverse agonist project, full-deck HTS | HTR5A cell line, inverse agonism | inhibition, % at 9.3 µM | actives 0.083% (n = 340,000) | AID 504634, 2011; in the data active means inhibition mostly above about 23%, no sharp cut-off; inactive means mostly below about 18%
Target sequence (P47898 whole entry, looked up): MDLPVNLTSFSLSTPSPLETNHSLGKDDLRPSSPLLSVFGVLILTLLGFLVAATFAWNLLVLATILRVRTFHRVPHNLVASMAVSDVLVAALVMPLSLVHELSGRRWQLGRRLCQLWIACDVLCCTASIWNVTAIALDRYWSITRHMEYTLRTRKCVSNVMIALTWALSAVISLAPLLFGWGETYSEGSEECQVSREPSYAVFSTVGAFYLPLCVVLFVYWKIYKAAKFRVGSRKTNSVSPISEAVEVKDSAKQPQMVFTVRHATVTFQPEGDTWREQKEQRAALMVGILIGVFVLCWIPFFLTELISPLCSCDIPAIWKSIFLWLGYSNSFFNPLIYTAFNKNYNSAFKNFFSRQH
HTR5A ag = HTR5A agonists in luminescence cell assay, primary screen, counter-screen for OPRM1-OPRD1 heterodimer agonist project, full-deck HTS. 5-hydroxytryptamine receptor 5A (Homo sapiens), P47898. activation, % at 9.3 µM. cell-based. actives 0.61% (n = 340,000). AID 504692, 2011; in the data active means activation mostly above about 9.5%, no sharp cut-off; inactive means mostly below about 7.6%
MOR-DOR ag = agonists of OPRM1-OPRD1 heterodimerization, primary screen, cell-based, luminescence; cells; activation, % at 9.3 µM; actives 0.3% (n = 340,000)
MOR-DOR ag conf = agonists of MOR-DOR heterodimerization, confirmation, cell-based, luminescence. shares compounds with MOR-DOR ag. actives 45% (n = 830). activation, % at 9.3 µM. cells, luminescence complementation
HTR5A ag ctr2 = HTR5A agonists in cells, counter-screen for OPRM1-OPRD1 heterodimer agonist project, cell-based, luminescence | shares compounds with MOR-DOR ag | HTR5A agonist counterscreen | activation, % at 9.3 µM | actives 8% (n = 830) | AID 504905, 2011; in the data active means activation above about 17%
Numbers stand for hits. Unless noted, no stated cut-off is given here; in the data, active means activation above about 18%; inactive means the rest.

For O=C(CSc1nnc(-c2ccncc2)n1Cc1ccccc1)Nc1nccs1 the results were MOR-DOR inv ag inactive, HTR5A inv ag inactive, HTR5A ag inactive and MOR-DOR ag inactive.
O=C(Nc1ccc(Cl)c(Cl)c1)N(CCCN1CCOCC1)Cc1cccs1 was read as MOR-DOR inv ag inactive, HTR5A inv ag inactive, HTR5A ag inactive, MOR-DOR ag 27, MOR-DOR ag conf inactive and HTR5A ag ctr2 inactive.
`CCOC(=O)c1c(C)[nH]c(O)c1C=Nc1ccc(Cl)cc1` gave MOR-DOR inv ag inactive, HTR5A inv ag inactive, HTR5A ag inactive, MOR-DOR ag 39, MOR-DOR ag conf inactive and HTR5A ag ctr2 inactive.
For O=C(N[C@H]1C/C=C\C[C@H](CC(=O)N(CCO)Cc2ccccc2)C(=O)N[C@H](Cc2c[nH]c3ccccc23)COC1=O)OCC1c2ccccc2-c2ccccc21 the results were MOR-DOR inv ag inactive, HTR5A inv ag inactive, HTR5A ag inactive, MOR-DOR ag 28.6, MOR-DOR ag conf 35.2 and HTR5A ag ctr2 inactive.
For O=S(=O)(Cc1ccccc1)Nc1cccc(Br)c1 the results were MOR-DOR inv ag inactive, HTR5A inv ag inactive, HTR5A ag inactive and MOR-DOR ag inactive.
For Cc1ccc(C)c(N2CCN(S(=O)(=O)c3ccc(-c4ccc(=O)[nH]n4)o3)CC2)c1 the results were MOR-DOR inv ag inactive, HTR5A inv ag inactive, HTR5A ag inactive, MOR-DOR ag 20, MOR-DOR ag conf inactive and HTR5A ag ctr2 inactive.
Screening O=C(CSc1ncccc1C(=O)O)NC1CCCCC1 returned MOR-DOR inv ag inactive, HTR5A inv ag inactive, HTR5A ag inactive and MOR-DOR ag inactive.
`CCOC(=O)c1c(CN2CCNCC2)nc2ccc(Cl)cc2c1-c1ccccc1` gave MOR-DOR inv ag inactive, HTR5A inv ag inactive, HTR5A ag inactive and MOR-DOR ag inactive.
Screening CC(=O)Nc1ccc(NC(=O)C(=O)NCC(c2ccco2)N2CCc3ccccc3C2)cc1 (stereo not drawn) returned MOR-DOR inv ag inactive, HTR5A inv ag inactive, HTR5A ag inactive, MOR-DOR ag 20.7, MOR-DOR ag conf 22.5 and HTR5A ag ctr2 inactive.
Screening COc1ccc(CNC[C@@H](CCCCN(C)Cc2ccc(OC)cc2)N2C[C@H](c3ccccc3)N(CCc3ccc(Cl)c(Cl)c3)C(=O)C2=O)cc1 returned MOR-DOR inv ag inactive, HTR5A inv ag inactive, HTR5A ag 21.2, MOR-DOR ag 81.2, MOR-DOR ag conf 126.9 and HTR5A ag ctr2 32.8.
Screening COC(=O)CCCC1=CC2=C(c3ccccc3)C(=O)C(C)(OC(=O)C3CCCC3)C(=O)C2=CN1c1ccccc1 (stereo not drawn) returned MOR-DOR inv ag inactive, HTR5A inv ag inactive, HTR5A ag inactive and MOR-DOR ag inactive.
COc1ccc(NC(=O)CN2CCc3ccccc3C2)cc1S(=O)(=O)N1CCOCC1 was read as MOR-DOR inv ag inactive, HTR5A inv ag inactive, HTR5A ag inactive, MOR-DOR ag 50.9, MOR-DOR ag conf inactive and HTR5A ag ctr2 inactive.
Screening Cc1cc(NCc2ccccn2)n2ncc(-c3ccccc3)c2n1 returned MOR-DOR inv ag inactive, HTR5A inv ag inactive, HTR5A ag inactive and MOR-DOR ag inactive.
`Cc1ccc(NC(=O)Cn2c(O)c(N=NC(N)=S)c3ccccc32)cc1` gave MOR-DOR inv ag inactive, HTR5A inv ag inactive, HTR5A ag inactive, MOR-DOR ag 20, MOR-DOR ag conf inactive and HTR5A ag ctr2 inactive.
Screening COc1ccccc1CCC(=O)OCC(=O)Nc1c(C)nn(-c2ccccc2)c1C returned MOR-DOR inv ag inactive, HTR5A inv ag inactive, HTR5A ag inactive and MOR-DOR ag inactive.
Cc1ccc(-c2nnc(SCC(=O)NCC3CCCO3)nc2-c2ccc(C)cc2)cc1 (stereo not drawn) was read as MOR-DOR inv ag inactive, HTR5A inv ag inactive, HTR5A ag inactive and MOR-DOR ag inactive.
For Cn1c(SCC(=O)c2ccc3c(c2)NC(=O)CO3)nc2ccccc21 the results were MOR-DOR inv ag inactive, HTR5A inv ag inactive, HTR5A ag inactive, MOR-DOR ag 38.1, MOR-DOR ag conf 25.2 and HTR5A ag ctr2 inactive.

From PubChem BioAssay
